According to PubChem BioAssay AID720 (The Scripps Research Institute Molecular Screening Center, 2007):
Out of some 97,000 compounds screened, about 140 (0.14%) were called active. Shown is part of a subset that was picked to be rich in actives. Values without a mark were called inactive.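 Rule for the calls: active = inhibition above the screen-wide mean inhibition plus 3 SD (cut at about 15% in these data); inactive = the rest.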

What follows are compounds tested against Ephrin type-B receptor 4 (Homo sapiens) (UniProt P54760) (assay: blockers of EphB4 ligand binding – biochemical, TNYL-RAW peptide probe, fluorescence polarization, primary screen (AID 720;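 note: 0% = DMSO wells and 100% = excess unlabeled TNYL-RAW peptide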)). Settings: EphB4 LBD / TNYL-RAW-Alexa532 peptide, at 7 µM, active compounds read high.
Sequence of Ephrin type-B receptor 4 (Homo sapiens) (P54760 whole entry, looked up, the tested form may be a part): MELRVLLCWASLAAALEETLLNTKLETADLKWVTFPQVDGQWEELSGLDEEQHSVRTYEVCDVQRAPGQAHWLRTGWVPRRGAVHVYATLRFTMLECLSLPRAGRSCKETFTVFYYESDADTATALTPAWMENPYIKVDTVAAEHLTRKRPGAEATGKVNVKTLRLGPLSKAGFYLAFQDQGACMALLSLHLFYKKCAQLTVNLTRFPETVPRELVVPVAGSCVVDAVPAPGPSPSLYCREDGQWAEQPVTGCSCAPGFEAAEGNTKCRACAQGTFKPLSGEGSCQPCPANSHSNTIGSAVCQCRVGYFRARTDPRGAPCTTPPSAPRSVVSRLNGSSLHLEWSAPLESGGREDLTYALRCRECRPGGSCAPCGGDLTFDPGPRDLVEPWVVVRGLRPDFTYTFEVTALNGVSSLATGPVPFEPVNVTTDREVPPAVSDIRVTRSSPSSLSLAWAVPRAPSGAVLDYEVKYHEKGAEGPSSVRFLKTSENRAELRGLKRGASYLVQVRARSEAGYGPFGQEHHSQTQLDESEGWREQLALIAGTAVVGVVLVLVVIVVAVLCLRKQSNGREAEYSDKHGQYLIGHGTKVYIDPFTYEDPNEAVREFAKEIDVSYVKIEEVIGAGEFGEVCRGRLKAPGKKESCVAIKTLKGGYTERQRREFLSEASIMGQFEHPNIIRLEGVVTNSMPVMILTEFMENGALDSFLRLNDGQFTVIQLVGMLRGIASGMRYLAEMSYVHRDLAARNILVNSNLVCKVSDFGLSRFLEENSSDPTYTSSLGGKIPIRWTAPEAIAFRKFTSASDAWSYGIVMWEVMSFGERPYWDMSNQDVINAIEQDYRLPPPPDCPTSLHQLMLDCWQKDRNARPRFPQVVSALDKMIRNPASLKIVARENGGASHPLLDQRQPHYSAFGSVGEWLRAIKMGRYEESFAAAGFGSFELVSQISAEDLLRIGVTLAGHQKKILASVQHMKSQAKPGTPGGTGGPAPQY
In the case of COc1ccc(CC(NC(C)=O)C(=O)N2CCN(C(=O)Nc3cccc(Cl)c3)CC2)cc1OC (stereo not given), the inhibition is reported as -2.32%.
N=c1c2c3c(sc2nc2n1CCCCC2)CCCC3 was tested, and the inhibition was 6.43%.
CCCn1c(C)cc(C(=O)COC(=O)c2c(C)nn(-c3ccccc3)c2C)c1C was tested, and the inhibition was 0.32%.
Work on Oc1ccc(/C=N/NC2=NCCCCC2)c(O)c1 yielded an inhibition of 2.04%.
Work on CCOc1ccc(NC(=O)CCS(=O)(=O)c2ccc3c(c2)CCCN3C(=O)CC)cc1 yielded an inhibition of 8.53%.
Cc1cccc(C)c1N1CCN(S(=O)(=O)N2CCOCC2)CC1 gave an inhibition of 3.9%.
O=S(=O)(NN=C1CCCCCCC1)c1ccc(Br)cc1 was tested, and the inhibition was 5.67%.
Compound Cn1c(CO)cnc1SCc1ccccc1 has an inhibition of 3.71%.
O=C1CCCC2=C1C(c1ccccc1)n1c(s/c(=C/c3cccc(F)c3)c1=O)=N2 (stereo not given) was tested, and the inhibition was 1.22%.
With O=C(N/N=C\c1ccc(-c2ccc(Cl)c(Cl)c2)o1)C(=O)N1CCCC1 the inhibition was -0.37%.
Work on O=C(NCCCCc1ccccc1)C1CC(c2ccc([N+](=O)[O-])cc2)=NO1 (stereo not given) yielded an inhibition of 1.72%.
In the case of O=S(=O)(c1ccc(Br)cc1)n1ccc2ccccc21, the inhibition is reported as 6.94%.
CCOc1cc(NC(=O)c2cnccn2)c(OCC)cc1NC(=O)c1ccc(C)cc1 showed an inhibition of -6.39%.
Work on COC(=O)c1ccc(CSc2ccc3nnc(-c4ccccc4)n3n2)o1 yielded an inhibition of -1.52%.
In the case of O=C(ON=C1CCN(S(=O)(=O)c2ccccc2)CC1)c1ccc(Cl)cc1, the inhibition is reported as -2.79%.
Compound COC(=O)c1ccc(S(=O)(=O)N2CCC(c3nc4ccccc4o3)CC2)cc1 has an inhibition of 2.06%.
With COC(=O)c1ccc(NC(=O)C23CC4CC(C2)CC(n2cnc(Cl)n2)(C4)C3)cc1 the inhibition was 3.33%.
C=CCN1C(=O)C(Cc2cccc(Cl)c2)S/C1=N/N=C/c1ccco1 (stereo not given) gave an inhibition of 2.87%.
With CCc1nn(-c2cc(Oc3cccc4ccccc34)nc(-c3ccccc3)n2)c(N)c1C#N the inhibition was -9.42%.
In the case of O=S(=O)(N/N=C\c1cccn1-c1ccccc1)c1ccc2ccccc2c1, the inhibition is reported as -8.09%.
Work on Cc1cc(=O)oc2cc(OC(C)C(=O)Nc3ccc(N4CCOCC4)cc3)ccc12 (stereo not given) yielded an inhibition of 8.06%.
For CC1=NN(C(C)C)C(=O)C1, the inhibition was -0.74%.
For COc1ccc(NC(=O)/C(Cl)=C(/Cl)S(=O)Cc2ccc(C)cc2)cn1 (stereo not given), the inhibition was 7.2%.
C=CCc1ccc(OCCOc2cccc(/C=N/n3cnnc3)c2)c(OC)c1 showed an inhibition of -1.42%.
In the case of O=C(C1=C(O)C(=O)N(Cc2ccccc2)C1c1cccnc1)c1ccco1 (stereo not given), the inhibition is reported as 27% (active).
With CCN(CC)C(=O)CN(c1cccc(OC)c1)S(=O)(=O)c1ccc(C)cc1 the inhibition was -6.83%.
Work on O=C(NCc1ccccc1Cl)c1csc2c1CCCCC2 yielded an inhibition of 2.57%.
Work on COc1cccc(C(=O)NNC(=O)c2ccccc2Br)c1 yielded an inhibition of -7.4%.
Work on CCOCCn1c(C(C)C)nc2ccccc21 yielded an inhibition of 0.96%.
CCOC(=O)c1c(NC(=O)/C=C/c2ccco2)sc(C)c1C showed an inhibition of 0.57%.
S=C(NCCC1=CCCCC1)Nc1ccccc1 was tested, and the inhibition was 4.71%.
Cc1ccc(SCC(=O)NC(=O)NCc2ccco2)c(C)c1 showed an inhibition of -1.3%.
In the case of COc1ccccc1NC(=O)C1CCCN(c2cc(C)nc3ncnn23)C1 (stereo not given), the inhibition is reported as -5.56%.
In the case of O=C(NC1CC1)c1ccc2c(c1)NC(=O)c1ccccc1S2, the inhibition is reported as 0.56%.
Work on O=C(c1cc2sccc2n1Cc1ccc(F)cc1)N1CCc2ccccc21 yielded an inhibition of 4.78%.
CC(=O)c1cc2c(cc1NC(=O)CN1CCCCCC1)OCO2 was tested, and the inhibition was -6.18%.
O=C(N/N=C/c1ccc(O)cc1)/C(=C/c1ccc([N+](=O)[O-])cc1)NC(=O)c1ccccc1 was tested, and the inhibition was -1.89%.
With Cc1ccc(SC(=O)COc2ccc(C)c(C)c2)cc1 the inhibition was 3.52%.
For Nc1nc(C23CC4CC(CC(C4)C2)C3)cs1, the inhibition was -1.67%.
O=C(CN1CCN(S(=O)(=O)c2ccc3ccccc3c2)CC1)NC(=O)NC1CCCCC1 showed an inhibition of 5.63%.
CCCCNC(=O)CSc1nc2ccc(NC(=O)CSc3nnc(COc4ccccc4C)n3C)cc2s1 gave an inhibition of -4.14%.
In the case of CC1=CC(C)(C)Nc2ccc(OC(=O)C(Cc3ccccc3)N3C(=O)C4CCCCC4C3=O)cc21 (stereo not given), the inhibition is reported as -0.93%.
CCOc1cc(NC(=O)c2ccco2)c(OCC)cc1NC(=O)COc1ccccc1 gave an inhibition of -10%.
In the case of O=C(Cc1ccc(S(=O)(=O)N2CCOCC2)s1)NCCC(c1ccccc1)c1ccccc1, the inhibition is reported as -2.3%.
CCOc1cc2[nH]c(=O)n(CCC(=O)NCc3ccc(OC)cc3)c(=O)c2cc1OCC gave an inhibition of 7.75%.
Cc1ccc(N2C(=O)CC(Sc3ncn[nH]3)C2=O)cc1 (stereo not given) gave an inhibition of 0.58%.
Compound CCn1cc(C(=O)N/N=C(/C)c2ccc(F)cc2)c(=O)c2cc(F)c(N3CCCC3)cc21 has an inhibition of 5.77%.
Work on c1ccc(-c2ccnc3nc(-n4cccc4)nn23)cc1 yielded an inhibition of -2.67%.
Compound COCCN(C(=O)c1ccco1)c1nnc(-c2ccc(OC)cc2)s1 has an inhibition of 0.8%.
CCC(=O)Nc1ccc(C(=O)Nc2cc(C)on2)cc1 was tested, and the inhibition was 3.48%.
Work on O=C(C1=C(O)C(=O)N(Cc2ccccc2)C1c1ccco1)c1ccco1 (stereo not given) yielded an inhibition of -8.37%.
Work on CCc1c(-c2ccccc2)nc(N)c(C#N)c1-c1cccs1 yielded an inhibition of -6.33%.
Work on CCOC(=O)c1cnc(SCC(=O)Nc2cccc(OC)c2)nc1N yielded an inhibition of 9.83%.
CC(C)NC(=O)CSc1ccccc1C(=O)NCc1ccc2c(c1)OCO2 showed an inhibition of 2.19%.
CCOc1cc(N2CCOCC2)c(OCC)cc1NC(=O)COc1cccc2cccnc12 was tested, and the inhibition was 17.3% (active).
O=C(Nc1cccc(NC(=O)c2ccco2)c1)c1cnccn1 gave an inhibition of -6.85%.
In the case of CCCOc1cc(C)c(S(=O)(=O)n2nnc3ccccc32)cc1C, the inhibition is reported as -0.8%.
O=C(OCN1C(=O)c2ccccc2C1=O)/C(=C\c1ccco1)NC(=O)c1ccccc1 gave an inhibition of -9.89%.
Work on NC(=O)c1c(NC(=O)CSc2nnc(-c3ccco3)n2N)sc2c1CCCC2 yielded an inhibition of 0.73%.
For O=C(c1ccc(CN2CCOCC2)cc1)N1CCN(c2ccccc2F)CC1, the inhibition was -2.74%.
CC(=O)Oc1ccc(NC(=O)CCC2CCCCC2)c(C(=O)O)c1 was tested, and the inhibition was 4.49%.
For COCCn1c(=S)[nH]c2cc(C(=O)NCCc3ccc(OC)c(OC)c3)ccc2c1=O, the inhibition was -6.01%.
CCOC(=O)C1=C(c2ccccc2)N=C2SCC(=O)N2C1c1ccc(O)c(OC)c1 (stereo not given) showed an inhibition of 2.71%.
With CCCCOc1ccc(CSC(=N)N)cc1[N+](=O)[O-] the inhibition was -6.89%.
Work on CCOc1cc(C(=O)Nc2c(C)ccc3nsnc23)cc(OCC)c1OCC yielded an inhibition of -8.62%.
CCOc1cc(N2CCOCC2)c(OCC)cc1NC(=O)COC(=O)[C@H](Cc1c[nH]c2ccccc12)NC(C)=O was tested, and the inhibition was 5.55%.
With CCCCc1nnc(NC(=O)CSc2nc(C)cc(=O)[nH]2)s1 the inhibition was 0.99%.
CCOC(=O)c1[nH]c(C)c(C(=O)OCC(=O)N2c3ccccc3CC2C)c1C (stereo not given) was tested, and the inhibition was 2.53%.
CN(C)/C=C(/C(=O)c1ccc(Cl)cc1)S(=O)(=O)c1ccccc1 was tested, and the inhibition was -11.6%.
O=C(NCC(=O)N(Cc1cccs1)C(C(=O)NC1CCCCC1)c1ccco1)c1cccs1 (stereo not given) was tested, and the inhibition was -1.39%.
With COc1ccc(N(CC(=O)NC2CCCCC2)C(=O)CNC(=O)c2ccco2)c(OC)c1 the inhibition was 0.8%.
CCCCNC(=S)NNC(=O)c1cc(C)on1 was tested, and the inhibition was -0.6%.
For c1ccc(-n2nc3ccccc3n2)cc1, the inhibition was 1.16%.
With O=[N+]([O-])c1ccc(C=Nc2ccc(Cl)cc2Cl)s1 the inhibition was -0.13%.
In the case of CSc1cc(C)n(-c2ccccc2C)c(=S)c1C(C)=O, the inhibition is reported as -5.85%.
For COc1ccc(CNC(=O)CCn2cccc2)cc1, the inhibition was -2.06%.
Compound O=C(CCC(=O)OCc1cccc(C(=O)Oc2ccccc2)c1)Nc1cccc2ccccc12 has an inhibition of 3.74%.
O=C(c1ccccc1Oc1ccccc1)N1CCN(c2ccc(F)cc2)CC1 gave an inhibition of 1.29%.
With CCc1cccc2c(C=C(C#N)C#N)cn(CC(=O)N3CCCCC3)c12 the inhibition was -0.37%.
With O=C(CSCc1ccc([N+](=O)[O-])cc1)NCCSCc1ccccc1 the inhibition was 4.49%.
With O=[N+]([O-])c1ccc(N2CCN(S(=O)(=O)c3ccc4ccccc4c3)CC2)cc1NCc1ccco1 the inhibition was 0.12%.
For CCOC(=O)C1Sc2[nH]c(=O)sc2C(c2ccc(Cl)cc2)C1C(=O)OCC (stereo not given), the inhibition was 6.17%.
Cc1cc(C)nc(SC(C)C(=O)N/N=C/c2cccs2)n1 (stereo not given) was tested, and the inhibition was 2.66%.
C=C(C)CNC(=S)/N=c1\scc(C)n1CC was tested, and the inhibition was -8.88%.
O=c1[nH][nH]c(C(F)(F)F)c1C=NCc1ccccc1Cl gave an inhibition of 2.43%.
S=c1[nH]nc(CSCc2ccc(Cl)cc2Cl)n1-c1ccccc1 was tested, and the inhibition was 8.29%.
Compound O=P(O)(CP(=O)(c1ccccc1)c1ccccc1)c1ccccc1O has an inhibition of 4%.
In the case of COc1ccc(C2=NO[C@@H]3C(=O)N(Cc4ccccc4)C(=O)[C@H]23)cc1OC, the inhibition is reported as 7.58%.
With CC(C)Cc1oc(C(=O)O)cc1CN the inhibition was -0.3%.
COCCn1c(SCc2nc3cc(OC)c(OC)cc3c(=O)[nH]2)nnc1-c1ccncc1 was tested, and the inhibition was 5.33%.
Compound CC(C)C(=O)NC(NC(=S)NC1CCS(=O)(=O)C1)C(Cl)(Cl)Cl (stereo not given) has an inhibition of 2.04%.
In the case of Cn1c2ccccc2n2c(=O)c(=O)n(CC(=O)c3ccc(F)cc3)nc12, the inhibition is reported as 0.04%.
For CCOCc1nnc(NC(=O)CSc2ccc(C)cc2)s1, the inhibition was 1.51%.
Compound O=C(Nc1cccc2ccccc12)N1CCN(Cc2ccc3c(c2)OCO3)CC1 has an inhibition of 0.42%.
CCCCCCC12CCC(C(=O)O)(CC1)CC2 gave an inhibition of -4.95%.
Work on C=CCOc1cccc(CNn2cn[nH]c2=S)c1 yielded an inhibition of -3.4%.
CC(C)CNC(=S)NNC(=O)c1nn(C)cc1Cl was tested, and the inhibition was 7.68%.
Work on COc1ccc(C2C(C(C)=O)=C(O)C(=O)N2Cc2cccnc2)cc1 (stereo not given) yielded an inhibition of 1.74%.
Compound O=C1Nc2cc(Cl)c(Cl)cc2N(O)N1c1cc(Cl)cc(Cl)c1 has an inhibition of 2.41%.
CCOC(=O)c1sc(C)c2c1NC(C)(c1cccc3ccccc13)NC2=O (stereo not given) showed an inhibition of 13.2%.
With O=C(CN1CCN(c2ccc(Cl)cc2)CC1)N1CCCC1 the inhibition was 4.82%.
With O=S(=O)(N1CCOCC1)N1CCN(c2ccccc2F)CC1 the inhibition was 20.7% (active).
Compound CCCc1noc2c1/C(=N\O)CCC2 has an inhibition of 7.69%.
COc1ccc(CCNC(=O)COC(=O)c2ccc[nH]c2=O)cc1 gave an inhibition of -5.04%.
COc1ccc(-c2csc3nc(-c4ccccc4F)oc(=O)c23)cc1OC gave an inhibition of -10.2%.
COc1ccc2c(c1)C(C)=CC(C)(C)N2C(=O)Nc1ccccc1 was tested, and the inhibition was 6.35%.
For Cc1c(NC(=O)/C=C/C(=O)O)cccc1[N+](=O)[O-], the inhibition was -6.42%.
Work on CC(=O)Nc1cccc(/C(C)=N/NC(=O)c2ccccc2Cl)c1 yielded an inhibition of 2.34%.
In the case of Cc1ccc(CCN2CC(C(=O)O)CC2=O)cc1 (stereo not given), the inhibition is reported as -3.41%.
COc1ccc(-c2noc(-c3ccc(C)cc3)n2)cc1 showed an inhibition of -4.98%.
